Among the data in ChEMBL document CHEMBL3988442, “University of Dundee, Small-Polar-MMV Screening Library” (2021) are Percent Effect values, retold here.

Among all 65,000 compounds or so, about 65 (0.1%) showed an effect of 50% or more. The full list was thinned out, with strong results kept by preference.

In the test the target is Tryptophan--tRNA ligase (Mycobacterium tuberculosis (strain ATCC 25618 / H37Rv)) (UniProt P9WFT3). In words: Biochemical assay for Mt-TrpRS. Type of test: functional. Also on record: scale not given: direction of the effect not stated beside the values. As to conditions: 10 µM.
Tryptophan--tRNA ligase (Mycobacterium tuberculosis (strain ATCC 25618 / H37Rv)), sequence (P9WFT3 whole entry): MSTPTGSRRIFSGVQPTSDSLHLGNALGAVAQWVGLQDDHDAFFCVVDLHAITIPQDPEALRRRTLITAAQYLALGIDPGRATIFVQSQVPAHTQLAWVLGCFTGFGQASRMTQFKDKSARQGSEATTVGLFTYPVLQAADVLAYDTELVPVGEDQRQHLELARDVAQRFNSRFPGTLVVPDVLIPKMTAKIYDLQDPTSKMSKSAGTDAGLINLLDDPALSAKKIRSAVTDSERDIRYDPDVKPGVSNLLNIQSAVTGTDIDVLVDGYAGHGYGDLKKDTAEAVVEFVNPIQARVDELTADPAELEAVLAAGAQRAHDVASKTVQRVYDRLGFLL
For the molecule `CN(Cc1ccco1)[C@@H]1CN(C(=O)c2ccnnc2)C[C@@H]2CCCO[C@@H]21`, the Percent Effect was found to be 4.52%.
On to `Cc1nnc(NC(=O)CN(C)C2CCCN(c3cccnn3)C2)s1` (stereo unspecified), for which the Percent Effect was determined as -2.71%.
The value for `COc1cccc(S(=O)(=O)NC(=O)C2CC(c3ccccc3)=NO2)c1` (stereo unspecified) was 0.405%.
With `c1cnnc(N2CCCC(NCc3nc(-c4cccs4)no3)C2)c1` (stereo unspecified) the figure was -1.29%; with `Cc1ccn(-c2ccc(N3CCCN(Cc4ccccc4)CC3)nn2)n1`, 119%.
With `CC(NCc1c(C(C)C)nn(C)c1N1CCOCC1)C(N)=O` (stereo unspecified) the figure was -6.01%; with `Cc1cccnc1NCCNC(=O)c1cnc(-c2ccccn2)nc1O`, 2.7%.
For the molecule `Cc1ccc(CS(=O)(=O)CC(=O)NCCCOC(C)C)cc1`, the Percent Effect was -5.37%.
With `O=C(NC1CC1)N1CCC2(CC1)C(=O)NCCN2Cc1ccccc1` the figure was -5.09%; with `CC(C)c1noc(CN2CCC(c3ccnn3CCO)CC2)n1`, -1.43%; with `CC(C)OCCCNC(=O)CS(=O)(=O)Cc1ccc(Cl)cc1`, 75.4%.
With `CCc1nnc(CN2CCCCC2Cn2cncn2)o1` (stereo unspecified) the figure was 75.1%.
Turning to `CCn1cc(S(=O)(=O)NC(=O)CCc2c[nH]c3ccccc23)cn1`, the Percent Effect amounted to 57.5%.
With `Cc1cccc(CN2CCC[C@@H]3CN(C(=O)c4ccco4)C[C@@H]32)n1` the figure was 0.174%.
For `CCNC(=O)[C@@H]1C[C@@H](N)CN1C(=O)c1cc2ccccc2[nH]1`, the Percent Effect was 2.18%.
With `Cc1nnc2n1CCN(Cc1csc(-c3ncccn3)n1)C2`, the Percent Effect worked out at 59%.
The value for `c1ccc(Cn2cccn2)c(CNCC2CNc3ccnn3C2)c1` (stereo unspecified) was 6.16%; that for `COCC(=O)NCc1ccc(-c2ncncc2C(=O)N(C)C)cc1` was -3.46%; that for `c1ccc(NC[C@@H]2CCC[C@@H]3CN(Cc4cc[nH]n4)C[C@@H]32)nc1` was -8.1%.
The value for `COc1ccc2nnc(CCCC(=O)NCc3cccn3C)n2n1` was 1.21%; that for `Cn1cnnc1C1CCN(C(=O)CCOc2ccc(Cl)cc2)CC1` was 64.2%.
For `c1cc(CNCC2CNc3ccnn3C2)cc(Cn2cccn2)c1` (stereo unspecified), the Percent Effect was 2.73%.
As for `Cc1nc(CN(Cc2cccs2)C2CCS(=O)(=O)C2)oc1C` (stereo unspecified), the Percent Effect was 1.07%.
Take `Cn1cnnc1C1CCN(C(=O)c2cc3c(s2)CCC3)CC1`: the Percent Effect is -1.59%.
`O=S1(=O)CCC(N(Cc2nc(-c3ccccn3)no2)Cc2cccs2)C1` (stereo unspecified): the Percent Effect came to -6.38%.
As to `CCc1nnc(CN2CCCC2Cn2cc(C)cn2)o1` (stereo unspecified), the Percent Effect was found to be 9.78%.
The value for `Cc1occc1C(=O)N1C[C@@H]2CCCO[C@@H]2[C@H](N(C)Cc2ccco2)C1` was 1.95%.
The value for `CC(=O)N1[C@H](CN(C)C)C[C@@H]2CN(C(=O)c3cccn3C)CC[C@@H]21` was -8.29%; that for `CC(C)N(C)CC(=O)N(C)C(c1cccc(F)c1)c1ccccn1` (stereo unspecified) was 94.7%; that for `CS(=O)(=O)N1CC[C@]2(O)CCN(c3cc(C#N)ccn3)C[C@@H]2C1` was -1.89%.
Consider `Cc1cnn(CC2CCCN2Cc2coc(-c3cccc(F)c3)n2)c1` (stereo unspecified), for which the Percent Effect is 4.37%.
With `CC(C)c1nc(C2CCCN2C(=O)c2cnns2)no1` (stereo unspecified) the figure was -5.71%; with `Cn1nc(C#N)c2c1CN(C(=O)c1cccnc1)CCC2`, 11.1%; with `Cn1nc(C#N)c2c1CN(C(=O)c1ccco1)CCC2`, 50.1%.
With `c1cncc(OCc2noc3c2CN(Cc2ccsc2)CC3)c1` the figure was -0.692%; with `CCOc1ccc2ccccc2c1CNCC1CCS(=O)(=O)C1` (stereo unspecified), -4.67%; with `COc1ccccc1C1(C(=O)NCCN2CCOCC2)CCOCC1`, -0.235%.
The value for `Fc1cccc(-c2nc(CN3CCCC3Cn3cccn3)co2)c1` (stereo unspecified) was 74.9%; that for `c1cnnc(NCC2CN(CCn3cccn3)CCO2)c1` (stereo unspecified) was -1.42%; that for `O=C(CC1CC1)N1CCO[C@H]2[C@H](OCCCn3cccn3)CC[C@@H]21` was -5.05%.
Regarding `Cc1nnc(NC(=O)NC(C)Cn2cccn2)s1` (stereo unspecified), the Percent Effect was -5.8%.
The value for `O=C1CC[C@H]2CN(Cc3ccc(Cl)s3)CC[C@H]2N1CCc1c[nH]cn1` was 0.411%; that for `CNC(=O)[C@@]12CCO[C@@H]1CCN(Cc1cccc(C)c1)C2` was -2.81%.
Turning to `Cc1ncsc1C(=O)N(Cc1ccccn1)C1CC1`, the Percent Effect is 75.1%.
The value for `O=C1N(CCO)CCCC12CCN(Cc1noc(C3CCCC3)n1)C2` (stereo unspecified) was 7.84%; that for `CN(C)c1ncccc1CNC(=O)N1CCCC1CN1CCCCC1` (stereo unspecified) was -0.719%.
With `Cc1nn(C)c(N(C)C)c1CNCCCN(C)S(C)(=O)=O` the figure was -0.817%.
In the case of `CN(Cc1ccccc1)C(=O)CN1CCCC(Cn2cncn2)C1` (stereo unspecified), the Percent Effect is 5.08%.
Regarding `CCN1CCN(C(=O)c2cc(-c3ccc(C)o3)n[nH]2)[C@H]2CS(=O)(=O)C[C@H]21`, the Percent Effect is 2.31%.
With `O=C(O)CCCC(=O)N1CCC(c2noc3cc(F)ccc23)CC1` the figure was 1.46%.
Regarding `COCCN1CCC(NCc2ccc(F)cc2F)C1` (stereo unspecified), the Percent Effect was 83.4%.
With `Cc1ncoc1C(=O)N1C[C@H]2CCC[C@@]2(COCC2CCOCC2)C1` the figure was -1.66%; with `Cc1nnc([C@@]23CCO[C@@H]2CCN(S(C)(=O)=O)C3)o1`, 14.4%; with `COc1ccc2nnc(CCC(=O)NCc3cccn3C)n2n1`, 1.87%.
For `CC(C)CC(=O)N1C[C@H]2CCCN(S(=O)(=O)c3ccc(Cl)s3)[C@H]2C1`, the Percent Effect is -3.18%.
With `CCCS(=O)(=O)N1CC[C@H]2O[C@H](c3nnc(C)o3)CC[C@H]21`, the Percent Effect came to -5.84%.
As to `CC(=O)Nc1ccc(CN2C[C@H]3CC[C@@H]2CN(c2ncccn2)C3)cc1`, the Percent Effect came to 3.06%.
The value for `Cc1nnc2n1CCN(CC(=O)N1CCc3ccccc3C1)C2` was 18.8%; that for `CN1CCc2nc(C3CCCN(S(=O)(=O)N4CCCC4)C3)ncc2C1` (stereo unspecified) was -5.94%.
With `CC(C)NC(=O)N(C)C(c1cccc(F)c1)c1ccccn1` (stereo unspecified) the figure was -3.48%.
For `CCc1noc(CN2CCN(c3nccs3)CC2)n1`, the Percent Effect is 71.8%.
With `Cn1cccc1CNC(=O)CCCc1nnc2ccccn12` the figure was 224%; with `COCCN1C(=O)CO[C@H]2CN(S(=O)(=O)c3ccccc3)C[C@H]21`, -1.73%.
With `CC(C)OCCCNC(=O)CS(=O)(=O)Cc1ccc(C(C)C)cc1` the figure was 2.32%; with `c1ccc(CN2CC[C@@H]3O[C@@H](COCCN4CCCC4)CC[C@@H]32)nc1`, 1.72%; with `O=S(=O)(c1ccccc1)N1C[C@@H]2COC[C@]2(COCC2CC2)C1`, 9.94%.
Regarding `CCn1cnnc1CNC(=O)NC(c1ccccc1)C1CCCC1` (stereo unspecified), the Percent Effect stood at 0.594%.
With `COCC1CC2(CCN(C(=O)c3cccc(C)c3)CC2)CO1` (stereo unspecified), the Percent Effect is -6.95%.
On to `NC(=O)N1CCc2cc(C(=O)O)c(-c3ccsc3)nc2CC1`, for which the Percent Effect was -4.21%.
With `Cc1cc(NC(=O)CN2CCc3cncnc3C2)no1`, the Percent Effect was 69%.
In the case of `CCNC(=O)N1C[C@@H]2OCC(=O)N(CC3CC3)[C@@H]2C1`, the Percent Effect is -1.91%.
For `O=C(c1ccccn1)N1C[C@@H]2CC[C@H](C1)N(C(=O)CCN1CCCC1)C2`, the Percent Effect is 4.71%.
The value for `O=S1(=O)CCC(N(Cc2nc3ccccc3o2)Cc2cccs2)C1` (stereo unspecified) was 57%; that for `CN1CCc2nc(C3CCCN(S(=O)(=O)c4ccccc4)C3)ncc2C1` (stereo unspecified) was -1.11%; that for `Cc1nn(C)c(N(C)C)c1CNCCNS(C)(=O)=O` was -3.19%.
With `COc1ccc(C[C@H]2CN(c3cc(OC)ncn3)CC[C@H]2OC)cc1` the figure was 5.86%; with `Cn1cc(CN2CCO[C@H]3CN(Cc4ccco4)C[C@H]32)cn1`, -5.69%.
Take `Cc1ccc(N2CC[C@H]3OCC[C@@]3(C(=O)N3CCCC3)C2)nn1`: the Percent Effect was found to be 1.02%.
As to `CS(=O)(=O)NC[C@@H]1OC[C@H]2CN(C(=O)c3ccccc3)CC[C@H]21`, the Percent Effect was -2.6%.
On to `CCN(CCCNCc1c(C)nn(C)c1N(C)C)S(C)(=O)=O`, for which the Percent Effect was determined as -2.27%.
Take `Cc1noc(C)c1CN(Cc1cccs1)C1CCS(=O)(=O)C1` (stereo unspecified): the Percent Effect amounted to 59.4%.
With `CC(C)c1nn(C)c(N2CCOCC2)c1CNCC(=O)N(C)C` the figure was 4.97%.
With `c1cncc(CN2CC[C@H]3O[C@@H](COCC4CCOCC4)CC[C@H]32)c1` the figure was -0.469%.
The value for `CCn1ncc(CN2CCC(c3ncc(Cl)cc3S(C)(=O)=O)CC2)c1C` was -1.24%.
As for `CC(C)(C)c1nc(CN(Cc2cccs2)C2CCS(=O)(=O)C2)no1` (stereo unspecified), the Percent Effect amounted to -0.877%.
As to `CN1C(=O)CC(C(=O)O)C12CCN(Cc1ccc(F)c(Cl)c1)CC2` (stereo unspecified), the Percent Effect was found to be -3.47%.
The value for `CCN(CC1CCOC1)C(=O)c1cc(F)ccc1N1CCN(C)CC1` (stereo unspecified) was 68.2%; that for `O=C(COc1cccc(Br)c1)N1CCOCC1c1ncon1` (stereo unspecified) was -4.77%.
`COCCc1noc(CN(C)C2CCCN(c3cccnn3)C2)n1` (stereo unspecified): the Percent Effect is 67.5%.
With `O=C(NCC(F)(F)F)C(c1cccnc1)N1CCCC1` (stereo unspecified) the figure was 0.735%.
The value for `O=C(c1ccnnc1)N1C[C@H](OCC2CCOCC2)[C@H]2OCCC[C@H]21` was -0.419%.
Consider `Cn1cnnc1C1CCN(C(=O)c2cc3c(s2)CCCC3)CC1`, for which the Percent Effect was determined as 83.8%.
In the case of `CC(=O)N1CCN(C(=O)c2cc(C(C)C)no2)[C@H]2CS(=O)(=O)C[C@H]21`, the Percent Effect is -1.55%.
On to `CCN(CC)CC(=O)N(C)C(c1cccc(F)c1)c1ccccn1` (stereo unspecified), for which the Percent Effect worked out at 0.435%.
The value for `COc1c(CNC2CCN(c3ccccn3)CC2)c(C(C)C)nn1C` was 1.1%.
The value for `COc1cccc(F)c1CN1CCC(c2nccc(C)n2)C1` (stereo unspecified) was -3.03%; that for `COCC1CC2(CCN(C(=O)c3ccc(OC)c(Cl)c3)CC2)CO1` (stereo unspecified) was -1.65%.
With `O=C(COc1cccc(Cl)c1)N1CCOCC1c1ncon1` (stereo unspecified) the figure was 60.2%; with `CCc1cnc(N2C[C@H]3C[C@H](C(=O)NC4CCC4)[C@@H](C2)O3)nc1`, -1.02%; with `O=C1CO[C@H]2CN(Cc3ccc4c(c3)OCO4)C[C@H]2N1`, -0.835%.
Consider `Cc1cnn(CC2CCCN2Cc2nnc(C)o2)c1` (stereo unspecified), for which the Percent Effect worked out at -10.6%.
